The results in this text go back to PubChem BioAssay (NCATS).

Assay [1] deals with Lysosomal acid glucosylceramidase (Homo sapiens) (UniProt P04062). Nature of the assay: Glucocerebrosidase-p2 (AID 348; in the data active = potency below about 10 µM; note: potency is the fitted concentration of half-maximal effect). Conditions: purified GBA, blue fluorogenic substrate, 40 min. Summed up:
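Compounds titrated from 0.6 nM upwards against 0.2 nM enzyme in pH 5.9 citric acid/KH2PO4, taurocholate, tween-20; blue fluorogenic substrate 80 uM, 40 min room temperature, stopped and read Ex 365/Em 440 for AC50.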

A short description of assay [2]: AP1 Signaling Pathway (AID 357; active = well fitted curve in either direction with a large enough effect, not every such curve was filed as active;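 note: ME-180 reporter cells stimulated with EGF at its EC50 level; % is set by controls: 0 for no effect and ±100 for the full control effect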). Conditions: ME-180 AP-1-bla reporter, EGF-induced, beta-lactamase ratio, 5 h; at 7.69 µM (top of the series) unless noted. Summed up:
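Modulation of EGF-driven AP-1 transcription was assessed with a beta-lactamase reporter in ME-180 cells. Compound and EC50 EGF were co-incubated 5 hours at 37 °C before 2.5-hour CCF4 loading at room temperature and dual-emission reading.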

Assay [3] can be described thus: NFAT Signaling Pathway (AID 444; active = well fitted curve in either direction with a large enough effect, not every such curve was filed as active;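 note: carbachol stimulus at about its EC50 of 1 µM final; % is set by controls: 0 for no effect and ±100 for the full control effect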). Particulars: Jurkat NFAT-bla M1, carbachol, beta-lactamase ratio, 5 h; at 7.69 µM (top of the series) unless noted. Summed up:
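Read-out: CCF4 FRET ratio (460 nm/530 nm) after 1 h RT dye loading, used for %activity and AC50 from titration series. Cells: Jurkat NFAT-β-lactamase/M1 line, treated with compound plus 1 uM carbachol for 5 h, 37 °C.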

Assay [4] has as its target Glucocorticoid receptor (Homo sapiens) (UniProt P04150). Nature of the assay: GR-GFP Redistribution (AID 450;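 active = compounds whose dose series gives a full or clear partial fitted curve of increased nuclear translocation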; note: potency is the fitted concentration of half-maximal effect). Conditions: U2OS GR-GFP nuclear translocation, laser cytometry, 2 h.
For assay [5] the target is unchanged. The experiment in a line: GR-EFC Redistribution (AID 451; calls by dose curve; note: potency is the fitted concentration of half-maximal effect). Conditions: CHO-K1 GR-EFC translocation, beta-gal luminescence, 2 h. In a few lines:
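Translocation of GR-ED fusion to nuclear EA restores b-gal, read by luminescence after 1 h room-temperature detection. Engineered CHO-K1 biosensor cells, 1,000/well, exposed 2 h at 37 C to titrations up to 46 uM final.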

The target in assay [6] is Mitogen-activated protein kinase 10 (Mus musculus) (UniProt Q61831). Nature of the assay: JNK3 AlphaScreen Assay (AID 530; active = well fitted curve in either direction with a large enough effect, not every such curve was filed as active;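 note: kinase came from lysate of stimulated human HepG2 cells; signal reports phosphorylation of biotinylated GST-cJun 1-79 at Ser73 with 10 µM ATP; % is set by controls: 0 for no effect and ±100 for the full control effect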). In a few lines: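 Room-temperature AlphaScreen kinase assay; pre-activated HepG2 lysate as JNK3 source, biotin-GST-cJun(1-79) substrate, 10 uM ATP, compound 15 min preincubation.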
(Bead proximity is the source of the signal in Alpha formats.)

Assay [7] deals with 3',5'-cyclic-AMP phosphodiesterase 4B (Homo sapiens) (UniProt Q07343). The experiment in a line: qHTS Assay for Inhibitors of PDE-IV (AID 607; active = well fitted activation curve with a large enough effect in the main read-out, with a control signal flat, not every such curve was filed as active; note: % of control where 0% means no effect). In a few lines:
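The readout is membrane depolarisation from a cAMP-sensing CNG channel, detected with a potential dye at ex 535/em 590. Cells were HEK293-derived (endogenous PDE-IV) at 1000 cells/well, titrated up to 22.9 uM final.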

The target of assay [8] is Cytochrome P450 2D6 (Homo sapiens) (UniProt P10635). Nature of the assay: qHTS Assay for Inhibitors and Substrates of Cytochrome P450 2D6 (AID 891). Note: potency is the fitted concentration of half-maximal effect; nearly all actives have a fitted effect of over 60% in size. Summed up: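 Human CYP2D6 (5 nM) with 30 uM Luciferin-ME EGE (at Km) in 100 mM KPO4, compound preincubated 10 min, then NADPH regeneration system for 60 min at room temperature. Luciferin read by luminescence; normalized to 1.43 uM quinidine.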
On the technique in general: In qHTS, concentration-response curves come from the screen itself.

Assay [9] deals with Dual specificity protein kinase CLK4 (Homo sapiens) (UniProt Q9HAZ1). Nature of the assay: qHTS Assay for Inhibitors of CDC-like Kinase 4 (Kinase-Glo Assay) (AID 1770). Note: nearly all actives have a fitted effect of over 65% in size. Note: potency is the fitted concentration of half-maximal effect. In a few lines: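 Inhibition was judged from remaining ATP, measured by Ultra-Glo luciferase bioluminescence after Clk4 (25 nM) had acted on RS peptide at 1 uM ATP for 4.5 hours, room temperature.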
The target is the same in assay [10]. The experiment in a line: qHTS Assay for Inhibitors of CDC-like Kinase 4 (ADP-FP Assay) (AID 1795). Note: nearly all actives have a fitted effect of over 60% in size. Note: potency is the fitted concentration of half-maximal effect. Summed up:
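Inhibition of ADP formation by 6.25 nM Clk4 is measured using 1 uM ATP and 100 uM RS repeat peptide over one hour. Produced ADP displaces a fluorescent tracer from antibody, lowering polarization.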

Assay [11] has as its target Ubiquitin carboxyl-terminal hydrolase 1 (Homo sapiens) (UniProt O94782). Nature of the assay: Inhibitors of USP1/UAF1: Pilot qHTS (AID 504865). Note: nearly all actives have a fitted effect of over 35% in size. Note: potency is the fitted concentration of half-maximal effect. Summed up:
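Kinetic fluorescence assay: 1nM USP1/UAF1, 15 min compound preincubation, then 150nM Ub-Rho; 480/540 nm.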

Assay [12] is described as follows: Primary qHTS for small molecule stabilizers of the endoplasmic reticulum resident proteome: Secreted ER Calcium Modulated Protein (SERCaMP) assay (AID 1508630). Note: % is set by controls: 0 for no effect and ±100 for the full control effect. In a few lines: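 GLuc-SERCaMP-expressing SH-SY5Y cells, pretreated 16 h with compound, are challenged with thapsigargin to empty ER calcium stores; after 4 h, coelenterazine is added directly to the medium and luminescence is imaged.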

Assay [13] has as its target Cytochrome P450 1A2 (Homo sapiens) (UniProt P05177). Nature of the assay: p450-cyp1a2 (AID 410; calls by dose curve; note: potency is the fitted concentration of half-maximal effect). In a few lines:
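Inhibition was calculated relative to 57 uM furafylline (full inhibition). The reaction used human CYP1A2 at 20nM with Luciferin-ME at its Km, 100uM, driven by an NADPH-regenerating system for 60 min at room temperature.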

Assay [14] in a line: Stat Signaling Pathway (AID 446; active = well fitted curve in either direction with a large enough effect, not every such curve was filed as active). Particulars: ME-180 SIE beta-lactamase reporter, IL-6 stimulated, 5 h; at 7.69 µM (top of the series) unless noted. In a few lines: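 Screening format detects activators and inhibitors alike: ME-180 SIE-bla cells stimulated at 40 pM IL-6 for 5 hrs with compound, then dual-emission beta-lactamase read at 405 nm excitation.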
Assay [15] has as its target Cytochrome P450 3A4 (Homo sapiens) (UniProt P08684). The experiment in a line: qHTS Assay for Inhibitors and Substrates of Cytochrome P450 3A4 (AID 884). Note: potency is the fitted concentration of half-maximal effect; nearly all actives have a fitted effect of over 50% in size. Summed up:
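20 nM human CYP3A4 with 25 uM Luciferin-PPXE (at KM) in 200 mM KPO4, preincubated 10 min with compound; NADPH regeneration started a 60 min RT reaction. Luciferin detected by luminescence, normalized to 57 uM ketoconazole as full inhibition.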

Assay [16] has the same target. Nature of the assay: qHTS Assay for Activators of Cytochrome P450 3A4 (AID 885). Note: nearly all actives have a fitted effect of over 65% in size. In a few lines: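 Steps: enzyme/substrate mix dispensed; compound added, 10 min RT; NADPH regeneration solution added, 60 min RT; luciferin detection buffer stops reaction; 20 min later luminescence measured.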
For assay [17], the target named is Dual specificity protein kinase CLK4 (Homo sapiens) (UniProt Q9HAZ1). The experiment in a line: qHTS Assay for Inhibitors of CDC-like Kinase 4 (ADP-Glo Assay) (AID 1771). Note: potency is the fitted concentration of half-maximal effect; nearly all actives have a fitted effect of over 70% in size. Summed up:
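Kinase reaction: Clk4 at 25 nM, RS repeat peptide substrate at 100 uM, ATP at 1 uM, 1 hr, room temperature. Product ADP detected as luciferase signal via ADP-Glo.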

Assay [18] deals with Cytochrome P450 2C9 (Homo sapiens) (UniProt P11712). The experiment in a line: qHTS Assay for Inhibitors and Substrates of Cytochrome P450 2C9 (AID 883). Note: % is set by controls: 0 for no effect and ±100 for the full control effect; nearly all actives have a fitted effect of over 60% in size. Summed up: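 Inhibition of CYP2C9 is scored as loss of luminescence, with 57uM sulphaphenazole defining 100% inhibition. Substrate Luciferin-H is used at 100uM, equal to its KM; enzyme at 10nM in 25mM KPO4, 60 min at 37C with NADPH regeneration.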

The nature of assay [19]: qHTS Assay for Identification of Small Molecule Agonists for Hypoxia Response Element Signaling Pathway (AID 914; active = well fitted activation curve with a large enough effect in the signal ratio, with a control signal flat, not every such curve was filed as active; the % refers to the signal ratio; note: potency is the fitted concentration of half-maximal effect). Particulars: ME-180 (cervical carcinoma) HRE-bla reporter, beta-lactamase ratio, CoCl2, 17 h; activation: hits give high values. Summed up:
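Reporter activity (beta-lactamase, CCF4 460nm/530nm ratio) in HRE-bla ME-180 cells is recorded after 17 h compound exposure with EC50 CoCl2 at 37 degrees Celsius. AC50 values come from titration data.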

Assay [20] deals with Cytochrome P450 2C19 (Homo sapiens) (UniProt P33261). Nature of the assay: qHTS Assay for Inhibitors and Substrates of Cytochrome P450 2C19 (AID 899). Note: potency is the fitted concentration of half-maximal effect; nearly all actives have a fitted effect of over 60% in size. Summed up: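 5nM enzyme + 10uM Luciferin-H EGE (=KM), 50mM KPO4; cpd pin-transferred, 10 min 37C; NADPH regen, 60 min 37C; stopped w/ luciferin detection reagent, 20 min; luminescence. Normalized to 57uM ketoconazole (AC100).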

A number with no mark means an inactive call. Records with an inconclusive call do not appear. Activity calls are given as the source filed them. Unless noted, calls come from the whole dose curve; as a rule, active = well fitted curve in the direction sought with a large enough effect; inconclusive = small, poorly fitted or top-dose-only effect, or another doubt; inactive = no such curve, though single readings can be large; an effect the other way counts as inactive or inconclusive. Bounds are passed on as bounds.

Ubiquitin carboxyl-terminal hydrolase 1 (Homo sapiens), sequence (O94782 whole entry, looked up): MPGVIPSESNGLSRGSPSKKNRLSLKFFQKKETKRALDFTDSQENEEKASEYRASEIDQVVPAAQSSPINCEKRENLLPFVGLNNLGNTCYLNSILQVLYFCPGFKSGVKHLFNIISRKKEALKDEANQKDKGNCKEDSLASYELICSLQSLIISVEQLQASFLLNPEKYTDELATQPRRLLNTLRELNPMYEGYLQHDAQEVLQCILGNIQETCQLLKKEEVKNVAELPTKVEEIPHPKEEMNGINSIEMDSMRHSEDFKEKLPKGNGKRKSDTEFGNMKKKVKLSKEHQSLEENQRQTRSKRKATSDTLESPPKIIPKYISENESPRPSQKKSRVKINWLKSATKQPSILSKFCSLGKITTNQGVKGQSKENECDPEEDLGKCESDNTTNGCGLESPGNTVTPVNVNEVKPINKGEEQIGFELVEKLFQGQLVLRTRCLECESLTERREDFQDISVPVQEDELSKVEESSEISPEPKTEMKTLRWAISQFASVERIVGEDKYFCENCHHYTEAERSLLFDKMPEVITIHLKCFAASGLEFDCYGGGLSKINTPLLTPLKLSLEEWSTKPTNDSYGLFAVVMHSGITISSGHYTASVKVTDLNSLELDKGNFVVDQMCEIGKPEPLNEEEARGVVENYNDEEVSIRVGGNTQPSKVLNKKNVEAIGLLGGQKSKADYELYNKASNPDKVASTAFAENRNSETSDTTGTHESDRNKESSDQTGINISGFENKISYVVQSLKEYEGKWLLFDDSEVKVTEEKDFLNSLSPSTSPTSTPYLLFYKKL
Glucocorticoid receptor (Homo sapiens), sequence (P04150 whole entry, looked up): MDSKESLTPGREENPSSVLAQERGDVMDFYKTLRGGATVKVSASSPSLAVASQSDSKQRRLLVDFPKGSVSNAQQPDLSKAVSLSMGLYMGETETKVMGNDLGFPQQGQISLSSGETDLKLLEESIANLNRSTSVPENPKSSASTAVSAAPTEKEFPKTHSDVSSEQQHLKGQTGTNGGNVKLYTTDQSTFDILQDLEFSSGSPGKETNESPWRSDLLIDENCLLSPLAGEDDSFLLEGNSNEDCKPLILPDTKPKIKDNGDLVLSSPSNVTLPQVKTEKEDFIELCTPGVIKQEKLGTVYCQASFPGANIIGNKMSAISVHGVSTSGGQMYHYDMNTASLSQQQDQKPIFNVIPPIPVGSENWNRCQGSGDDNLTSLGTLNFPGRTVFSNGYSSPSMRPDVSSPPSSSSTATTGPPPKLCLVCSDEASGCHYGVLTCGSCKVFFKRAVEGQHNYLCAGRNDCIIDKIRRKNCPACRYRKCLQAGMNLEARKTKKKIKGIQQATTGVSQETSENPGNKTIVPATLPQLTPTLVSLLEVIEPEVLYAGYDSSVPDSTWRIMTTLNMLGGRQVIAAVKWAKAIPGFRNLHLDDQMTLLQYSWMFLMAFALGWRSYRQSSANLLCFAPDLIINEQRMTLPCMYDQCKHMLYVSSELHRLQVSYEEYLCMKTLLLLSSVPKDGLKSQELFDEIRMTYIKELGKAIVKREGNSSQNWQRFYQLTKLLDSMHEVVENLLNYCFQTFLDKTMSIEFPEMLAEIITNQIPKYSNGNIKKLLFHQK
Cytochrome P450 3A4 (Homo sapiens), sequence (P08684 whole entry, looked up): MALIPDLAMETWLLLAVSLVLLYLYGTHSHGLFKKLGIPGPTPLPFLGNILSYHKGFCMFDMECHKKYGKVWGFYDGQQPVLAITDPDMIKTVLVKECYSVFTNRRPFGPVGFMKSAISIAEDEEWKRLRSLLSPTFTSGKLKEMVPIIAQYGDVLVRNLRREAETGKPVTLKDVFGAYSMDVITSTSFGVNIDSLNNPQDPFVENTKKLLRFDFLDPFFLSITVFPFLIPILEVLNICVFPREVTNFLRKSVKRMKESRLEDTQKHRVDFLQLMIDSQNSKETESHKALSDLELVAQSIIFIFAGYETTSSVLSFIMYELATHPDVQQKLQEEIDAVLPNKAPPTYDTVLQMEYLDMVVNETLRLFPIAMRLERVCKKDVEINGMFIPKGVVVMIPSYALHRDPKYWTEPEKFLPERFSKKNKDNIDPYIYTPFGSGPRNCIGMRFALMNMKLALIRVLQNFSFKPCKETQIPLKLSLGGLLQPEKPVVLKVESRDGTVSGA
Lysosomal acid glucosylceramidase (Homo sapiens), sequence (P04062 whole entry, looked up): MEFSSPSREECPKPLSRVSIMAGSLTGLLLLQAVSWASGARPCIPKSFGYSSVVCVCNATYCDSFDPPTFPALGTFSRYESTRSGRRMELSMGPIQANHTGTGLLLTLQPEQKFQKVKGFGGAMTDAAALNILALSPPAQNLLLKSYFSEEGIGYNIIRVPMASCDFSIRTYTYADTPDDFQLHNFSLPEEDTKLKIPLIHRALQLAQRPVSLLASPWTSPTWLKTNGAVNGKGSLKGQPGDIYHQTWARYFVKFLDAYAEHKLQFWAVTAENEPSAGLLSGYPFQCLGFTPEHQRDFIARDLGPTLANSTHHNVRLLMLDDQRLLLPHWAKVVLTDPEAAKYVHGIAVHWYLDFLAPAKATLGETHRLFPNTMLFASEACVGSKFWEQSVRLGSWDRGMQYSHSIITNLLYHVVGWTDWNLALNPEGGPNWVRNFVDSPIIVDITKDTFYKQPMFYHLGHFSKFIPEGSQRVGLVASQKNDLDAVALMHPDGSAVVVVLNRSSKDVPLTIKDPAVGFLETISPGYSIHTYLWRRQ
Dual specificity protein kinase CLK4 (Homo sapiens), sequence (Q9HAZ1 whole entry, looked up): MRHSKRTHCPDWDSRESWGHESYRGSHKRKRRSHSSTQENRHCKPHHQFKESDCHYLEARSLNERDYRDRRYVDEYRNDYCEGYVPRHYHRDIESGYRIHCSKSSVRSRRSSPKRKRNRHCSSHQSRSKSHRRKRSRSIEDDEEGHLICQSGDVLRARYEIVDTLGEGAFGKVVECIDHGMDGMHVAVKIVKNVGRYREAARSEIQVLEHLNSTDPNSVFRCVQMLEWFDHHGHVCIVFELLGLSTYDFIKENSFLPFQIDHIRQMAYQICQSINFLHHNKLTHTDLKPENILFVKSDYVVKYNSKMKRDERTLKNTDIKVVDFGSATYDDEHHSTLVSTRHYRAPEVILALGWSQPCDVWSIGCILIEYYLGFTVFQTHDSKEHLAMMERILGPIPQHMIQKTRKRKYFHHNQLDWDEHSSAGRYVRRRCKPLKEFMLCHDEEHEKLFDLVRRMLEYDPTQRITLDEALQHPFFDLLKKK
Cytochrome P450 1A2 (Homo sapiens), sequence (P05177 whole entry, looked up): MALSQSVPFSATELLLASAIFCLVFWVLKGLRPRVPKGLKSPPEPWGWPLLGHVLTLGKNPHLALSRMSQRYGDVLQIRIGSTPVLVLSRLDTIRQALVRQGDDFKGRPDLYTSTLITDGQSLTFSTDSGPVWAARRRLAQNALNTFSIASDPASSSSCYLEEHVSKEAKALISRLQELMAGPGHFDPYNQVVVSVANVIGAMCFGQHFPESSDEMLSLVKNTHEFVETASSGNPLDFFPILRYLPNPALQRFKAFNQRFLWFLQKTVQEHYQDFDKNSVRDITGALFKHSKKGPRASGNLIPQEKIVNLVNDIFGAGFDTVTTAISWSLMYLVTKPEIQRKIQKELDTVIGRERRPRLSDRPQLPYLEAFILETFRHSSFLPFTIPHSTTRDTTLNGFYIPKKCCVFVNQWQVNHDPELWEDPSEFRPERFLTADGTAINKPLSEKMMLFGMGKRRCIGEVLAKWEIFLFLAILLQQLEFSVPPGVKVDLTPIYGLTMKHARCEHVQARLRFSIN
3',5'-cyclic-AMP phosphodiesterase 4B (Homo sapiens), sequence (Q07343 whole entry, looked up): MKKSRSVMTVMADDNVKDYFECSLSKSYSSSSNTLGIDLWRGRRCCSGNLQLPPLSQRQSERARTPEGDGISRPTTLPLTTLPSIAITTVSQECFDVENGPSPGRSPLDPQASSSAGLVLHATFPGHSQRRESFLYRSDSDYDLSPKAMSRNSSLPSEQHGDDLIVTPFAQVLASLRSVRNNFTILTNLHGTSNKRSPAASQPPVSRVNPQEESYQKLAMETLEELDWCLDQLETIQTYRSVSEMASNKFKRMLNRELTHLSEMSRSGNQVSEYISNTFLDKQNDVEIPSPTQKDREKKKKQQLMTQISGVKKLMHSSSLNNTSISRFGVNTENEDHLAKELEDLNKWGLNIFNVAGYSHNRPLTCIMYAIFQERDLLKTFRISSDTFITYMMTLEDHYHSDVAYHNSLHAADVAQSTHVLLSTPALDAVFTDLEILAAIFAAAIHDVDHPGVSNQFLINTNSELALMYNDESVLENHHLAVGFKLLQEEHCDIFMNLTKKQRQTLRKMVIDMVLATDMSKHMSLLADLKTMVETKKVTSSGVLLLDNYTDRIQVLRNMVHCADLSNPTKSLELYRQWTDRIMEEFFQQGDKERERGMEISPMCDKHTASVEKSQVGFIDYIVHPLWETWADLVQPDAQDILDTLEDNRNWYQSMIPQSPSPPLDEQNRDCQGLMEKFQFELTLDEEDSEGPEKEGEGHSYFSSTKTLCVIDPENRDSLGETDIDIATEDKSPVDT
Cytochrome P450 2C19 (Homo sapiens), sequence (P33261 whole entry, looked up): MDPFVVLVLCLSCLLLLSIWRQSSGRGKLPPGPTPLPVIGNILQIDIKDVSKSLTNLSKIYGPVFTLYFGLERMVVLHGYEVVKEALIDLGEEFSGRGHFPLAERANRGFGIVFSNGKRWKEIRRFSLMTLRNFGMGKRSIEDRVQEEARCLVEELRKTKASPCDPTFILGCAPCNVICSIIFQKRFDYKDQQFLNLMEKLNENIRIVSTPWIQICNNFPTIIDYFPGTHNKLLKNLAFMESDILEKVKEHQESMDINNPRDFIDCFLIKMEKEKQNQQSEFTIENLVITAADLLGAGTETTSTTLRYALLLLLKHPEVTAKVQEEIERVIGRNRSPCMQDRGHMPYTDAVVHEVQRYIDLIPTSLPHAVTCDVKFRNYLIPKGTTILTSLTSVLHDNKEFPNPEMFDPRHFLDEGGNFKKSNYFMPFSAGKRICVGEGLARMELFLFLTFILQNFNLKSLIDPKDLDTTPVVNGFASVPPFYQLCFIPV

With `CCNc1ncc2nc(-c3cc(F)cc(F)c3)c(=O)n(CCC#N)c2n1`, the Potency in [1] is > 11.4 µM; in assay [4], > 9.22 µM; in [5] it was > 46 µM; in [8], 0.0631 µM (active); in assay [9] it was 31.6 µM (active). In addition, the figures for the activity change, negative = inhibition in [2] and in [3] were 28.7% and -24.5%, respectively. Moreover, the Potency entry in [6], in assay [7], in assay [10] and in assay [11] was “inactive” each time. For the same compound, the outcome in assay [12] was inactive.
As to `COc1cccc(-c2nccc(NCc3cnc(C)cn3)n2)c1`, the Potency in [1] was > 11.4 µM; in assay [13], 0.501 µM (active); in assay [4], > 46 µM; in [5] it was > 46 µM; in assay [15], 6.31 µM (active); in assay [17], 28.2 µM (active). For the same compound, the activity change, negative = inhibition in assay [2] is 2.41%; in assay [3], -1.09%. The activity, negative = inhibition in assay [14] is 13.7%. Further, the Potency entry in [6], in [7], in assay [16], in assay [10] and in assay [11] was “inactive” throughout. Further, in assay [12], the result was inactive.
Regarding `CN(C)c1nc(-c2cccnc2)nc2ccccc12`, the Potency in [1] was > 11.4 µM; in [13], 0.126 µM (active); in assay [4], > 46 µM; in [5] it was > 46 µM; in assay [15] it was 7.94 µM (active); in [9], 28.2 µM (active). The results for the activity change, negative = inhibition in assay [2], in assay [3] and in assay [18] were 12.7%, -1.56% and 81% [at 2.29 µM], respectively. The activity, negative = inhibition in assay [14] was -4.72%. Besides, the Potency result in [6], in assay [7], in assay [16] and in assay [11] was “inactive” in each case. Moreover, in [12], the outcome was inactive.
Take `O=c1c(-c2cc(F)cc(F)c2)nc2cnc(N3CCNCC3)nc2n1Cc1ccc(F)cc1`: the Potency in [1] was > 11.4 µM; in assay [4] it was > 9.22 µM; in assay [5], > 46 µM. Moreover, the Potency entry in [6], in [7] and in assay [9] was “inactive” in each case. In addition, the outcome in assay [12] was inactive.
Consider `Cc1cnc(CNc2cc(-c3ccccc3CN(C)C)ncn2)cn1`, for which the Potency is > 11.4 µM in [1], > 46 µM in assay [4] and > 46 µM in assay [5]. For the same compound, the activity change, negative = inhibition was 17.7% in [2] and -9.03% in assay [3]. For the same compound, the activity, negative = inhibition in assay [14] is 7.96%. Also, the Potency result in assay [6], in [7], in assay [9], in assay [10] and in [11] was “inactive” each time. Also, in [12], the outcome was inactive.
Turning to `CN1CCN(c2ncc3nc(-c4cn(C)c5ccccc45)c(=O)n(Cc4cccs4)c3n2)CC1`, the Potency in [1] was > 11.4 µM; in assay [4] it was > 9.22 µM; in assay [5], > 46 µM; in assay [19], 2.51 µM (active). Further, in assay [3], the activity change, negative = inhibition was 3.65%. The Potency entry in assay [7], in assay [9], in assay [10] and in [11] was “inactive” each time. For the same compound, the outcome in assay [12] was inactive.
With `Clc1ccccc1-c1nc(NCc2cccs2)c2ccccc2n1`, the Potency in [13] is 1 µM (active); in assay [4], > 46 µM; in [5], > 46 µM; in [15], 6.31 µM (active); in [20] it was 7.94 µM (active); in assay [9], 7.94 µM (active). The Potency is 12.6 µM (active) in assay [10] and 14.1 µM (active) in assay [11]. In [3], the activity change, negative = inhibition is -8.75%. In assay [14], the activity, negative = inhibition is 0.228%. Further, the Potency result in [6] and in [16] was “inactive” in each case. Further, the outcome in assay [12] was inactive.
